# Measured values taken from PubChem BioAssay AID1850 (Southern Research Specialized Biocontainment Screening …, 2009).
# Hit rate of the full screen: of about 310,000 compounds, about 1,000 (0.32%) were called active. A selection follows. Potency and affinity values are given separately. Values without a mark were called inactive. The rule behind the calls is not given here.
# Test: Inhibition of PhoP regulon, Salmonella typhi GFP reporter cells, confirmation, 4 h (AID 1850);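 note: 0% = induced wells with vehicle and 100% = uninduced wells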
# Conditions: Salmonella Typhi PhoP-promoter GFP reporter, fluorescence, at 50 µM, stronger effect = higher value
row,SMILES,inhibition [%]
1,Cc1ccc(-c2cc(C(=O)OCC(=O)Nc3ncc(C(F)(F)F)cc3Cl)c3ccccc3n2)cc1,-6.32
2,O=C(CN1c2ccccc2S(=O)(=O)c2ccccc21)Nc1ccccc1F,2.92
3,CC(NC(=O)Cn1ncc(Cl)c(Cl)c1=O)C12CC3CC(CC(C3)C1)C2 (stereo not given),-18.9
4,O=C(O)CN1C2=NCCCN2c2ccccc21,-7.68
5,O=C(CN1C2=NCCN2c2ccccc21)c1ccc(Br)s1,13.2
6,O=C(CN1C2=NCCCN2c2ccccc21)c1ccc2c(c1)OCO2,28.1
7,O=C(CN1C2=NCCCN2c2ccccc21)c1cccs1,9.76
8,CCOC(=O)Nc1cc(Br)c2c(c1)OCCO2,9.05
9,CCCC[C@@H]1C[C@H]1[C@@H](NC(=O)c1ccco1)c1ccc(C(=O)OC)cc1,-1.55
10,COc1ccc(CNC(=O)c2ccc3c(=O)n(-c4ccccc4)c(=O)[nH]c3c2)cc1,9.07
11,Cc1cccc2cc(CN(CCCO)C(=O)Nc3cccc(Cl)c3)c(=O)[nH]c12,-2.46
12,C=CCNc1nc(C(=O)OCC(=O)c2ccc(Cl)cc2)cs1,0.24
13,CS(=O)(=O)Nc1cccc(C2=NN(C(=O)c3ccc(F)cc3)C(c3cccs3)C2)c1 (stereo not given),-1.48
14,O=C1OCCN1/N=C/c1ccc([N+](=O)[O-])o1,-7.99
15,O=C1C2C(C(=O)N1/N=C/c1ccc([N+](=O)[O-])o1)C1C=CC2C12CC2 (stereo not given),-7.07
16,O=C(c1cc(S(=O)(=O)N2CCOCC2)c(Cl)cc1Cl)N1CCCCC1,-2.41
17,OC(COc1ccccc1)CN(Cc1ccccc1)CC(O)COc1ccccc1 (stereo not given),-0.87
18,CCOc1ccc(-c2cc(C)[n+](CCN3CCOCC3)c(-c3ccc(OCC)cc3)c2)cc1,8.34
19,CCOc1ccc(-c2cc(C)[n+](CCO)c(-c3ccc(OCC)cc3)c2)cc1,-1.61
20,COC(=O)COc1ccc(C(=O)Cn2c(NCCCO)nc3ccccc32)cc1,4.11
21,Cc1ccc(C(=O)CCS(=O)(=O)c2ccc(Br)cc2)cc1,-6.22
22,Cc1ccc(C(=O)CCS(=O)(=O)c2ccc(Cl)cc2)cc1,2.23
23,COc1ccc(CC(=O)Oc2ccc(C(C)C)cc2)cc1S(=O)(=O)N1CCOCC1,5.73
24,Cc1ccc(S(=O)(=O)NN2C(=O)c3ccccc3NC2c2ccco2)cc1 (stereo not given),-0.11
25,O=C(O)c1ccc2c(c1)N(Cc1ccccc1)C(=O)c1ccccc1S2=O (stereo not given),-5.21
26,COc1ccc(CSc2nnnn2Cc2ccccc2)cc1OC,-8.33
27,COC(=O)C1=CO[C@@H](OC2OC(CO)C(O)C(O)C2O)[C@@H]2C(CO)=CC[C@H]12 (stereo not given in full),-13
28,CN(C)C(=O)C12CCC(C)(C(=O)C1Br)C2(C)C (stereo not given),7.02

row,SMILES,inhibition [%]
1,CCCC[C@@H]1CN=C(N)N1CCc1cc(C(F)(F)F)cc(C(F)(F)F)c1,11.5
2,NC1=NC[C@H](Cc2ccccc2)N1CCc1cc(C(F)(F)F)cc(C(F)(F)F)c1,-32.4
3,FC(F)(F)c1cc(CCN2C(=S)NC[C@@H]2CC2CCCCC2)cc(C(F)(F)F)c1,-1.84
4,NC1=NC[C@H](c2ccccc2)N1CCc1cccc(F)c1,12.6
5,Cc1ccc(S(=O)(=O)N2CCCN(S(=O)(=O)c3ccc(C(F)(F)F)cc3)CC2)cc1,-17.3
6,Cc1cc(=O)[nH]c(N/N=C/c2ccccn2)n1,18.1
7,Cc1nnc(N/N=C/c2c[nH]c3ccccc23)[nH]c1=O,-1.2
8,Clc1cnc(N/N=C/c2ccncc2)c(Cl)c1,1.77
9,Cc1ccccc1C(=O)Nc1ccnn1C1CCN(CCCc2ccccc2)CC1,-1.21
10,COC(=O)c1sccc1Oc1ccc(F)cc1[N+](=O)[O-],4.41
11,CN(C)C(=O)c1sccc1Oc1ccc(F)cc1[N+](=O)[O-],7.3
12,COc1ccc(CSCC(=O)Nc2ccccc2SC)cc1,8.6
13,COc1cc2ncnc(NCCCN3CCOCC3)c2cc1OC,-4.12
14,CN1CCC(OC(=O)c2cccc(Cl)c2)CC1,4.43
15,CN1CCC(OC(=O)c2ccccc2Cl)CC1,-6.15
16,CN1CCC(OC(=O)c2ccccc2)CC1,8.65
17,COc1ccc(C(=O)OC2CCN(C)CC2)cc1,3.95
18,CCOC(=O)c1ncn2c1C(=O)OC2(C)C,6.54
19,CCOc1ccccc1OCc1nn2c(-c3ccc(C)cc3)nnc2s1,3
20,C#CCOCCOCCOCCNc1nc(N2CCN(C(=O)[C@H]([C@@H](C)CC)n3cc(CCCCN)nn3)CC2)nc(N2CCN(C(=O)[C@H]([C@@H](C)CC)n3cc(CCCN=C(N)N)nn3)CC2)n1,-1.05
21,C#CCOCCOCCOCCNc1nc(N2CCOCC2)nc(N2CCN(C(=O)CCCCCCCCCCNC(=O)[C@H]([C@@H](C)CC)n3cc(CCCCN=C(N)N)nn3)CC2)n1,5.04
22,C#CCOCCOCCOCCNc1nc(N2CCOCC2)nc(N2CCN(C(=O)CCCCCCCCCCNC(=O)[C@H](CO)n3cc(CCCCCN)nn3)CC2)n1,-10.9
23,C#CCOCCOCCOCCNc1nc(N2CCN(C(=O)CCCCCCCCCCNC(=O)[C@H]([C@@H](C)CC)n3cc(CCCCCN)nn3)CC2)nc(N2CCN(C(=O)CCCCCCCCCCNC(=O)[C@H](CO)n3cc(CCCCCN)nn3)CC2)n1,9.35
24,O=C(COC(=O)/C=C/c1ccc([N+](=O)[O-])cc1)NCc1ccccc1,-8.81
25,CCCCCCC(C)n1cc(C(C)=O)c(=O)n(C)c1=O (stereo not given),-9.33
26,CN(C)CCNC(=O)CCCNC(=O)Cn1cnc2sc3c(c2c1=O)CCCC3,12.2
27,Cc1ccc(-c2nn(C)c(=O)c3ccccc23)cc1S(=O)(=O)NCCO,-2.47
